Results reported in PubChem BioAssay.
Values without a mark were called inactive. Calls of active or inactive are those of the source.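 The calls were made as follows, unless noted: active = mean inhibition above 46.68%, the untreated control wells mean plus 3 SD; inactive = the rest.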

Tests used:
[1] = biological target: Nuclear receptor coactivator 1 (Homo sapiens) (UniProt Q15788); experiment: SRC1 coactivator transcriptional activity inhibitors, confirmation, cell-based, luminescence, quadruplicate (AID 588820); conditions: HEK293 GAL4-SRC1 luciferase reporter, at 3.6 µM, active compounds read high;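 also: 0% = DMSO wells and 100% = gossypol 36 µM treated wells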
[2] = VP16 transactivation inhibitors, counter-screen for SRC1 inhibitor project, cell-based, luminescence, high throughput (AID 588824; in the data active = inhibition above about 25%); conditions: cell-based VP16 transactivation luciferase luminescence; at 3.6 µM; active compounds read high

Chain of Nuclear receptor coactivator 1 (Homo sapiens) (Q15788 whole entry, looked up, the tested form may be a part): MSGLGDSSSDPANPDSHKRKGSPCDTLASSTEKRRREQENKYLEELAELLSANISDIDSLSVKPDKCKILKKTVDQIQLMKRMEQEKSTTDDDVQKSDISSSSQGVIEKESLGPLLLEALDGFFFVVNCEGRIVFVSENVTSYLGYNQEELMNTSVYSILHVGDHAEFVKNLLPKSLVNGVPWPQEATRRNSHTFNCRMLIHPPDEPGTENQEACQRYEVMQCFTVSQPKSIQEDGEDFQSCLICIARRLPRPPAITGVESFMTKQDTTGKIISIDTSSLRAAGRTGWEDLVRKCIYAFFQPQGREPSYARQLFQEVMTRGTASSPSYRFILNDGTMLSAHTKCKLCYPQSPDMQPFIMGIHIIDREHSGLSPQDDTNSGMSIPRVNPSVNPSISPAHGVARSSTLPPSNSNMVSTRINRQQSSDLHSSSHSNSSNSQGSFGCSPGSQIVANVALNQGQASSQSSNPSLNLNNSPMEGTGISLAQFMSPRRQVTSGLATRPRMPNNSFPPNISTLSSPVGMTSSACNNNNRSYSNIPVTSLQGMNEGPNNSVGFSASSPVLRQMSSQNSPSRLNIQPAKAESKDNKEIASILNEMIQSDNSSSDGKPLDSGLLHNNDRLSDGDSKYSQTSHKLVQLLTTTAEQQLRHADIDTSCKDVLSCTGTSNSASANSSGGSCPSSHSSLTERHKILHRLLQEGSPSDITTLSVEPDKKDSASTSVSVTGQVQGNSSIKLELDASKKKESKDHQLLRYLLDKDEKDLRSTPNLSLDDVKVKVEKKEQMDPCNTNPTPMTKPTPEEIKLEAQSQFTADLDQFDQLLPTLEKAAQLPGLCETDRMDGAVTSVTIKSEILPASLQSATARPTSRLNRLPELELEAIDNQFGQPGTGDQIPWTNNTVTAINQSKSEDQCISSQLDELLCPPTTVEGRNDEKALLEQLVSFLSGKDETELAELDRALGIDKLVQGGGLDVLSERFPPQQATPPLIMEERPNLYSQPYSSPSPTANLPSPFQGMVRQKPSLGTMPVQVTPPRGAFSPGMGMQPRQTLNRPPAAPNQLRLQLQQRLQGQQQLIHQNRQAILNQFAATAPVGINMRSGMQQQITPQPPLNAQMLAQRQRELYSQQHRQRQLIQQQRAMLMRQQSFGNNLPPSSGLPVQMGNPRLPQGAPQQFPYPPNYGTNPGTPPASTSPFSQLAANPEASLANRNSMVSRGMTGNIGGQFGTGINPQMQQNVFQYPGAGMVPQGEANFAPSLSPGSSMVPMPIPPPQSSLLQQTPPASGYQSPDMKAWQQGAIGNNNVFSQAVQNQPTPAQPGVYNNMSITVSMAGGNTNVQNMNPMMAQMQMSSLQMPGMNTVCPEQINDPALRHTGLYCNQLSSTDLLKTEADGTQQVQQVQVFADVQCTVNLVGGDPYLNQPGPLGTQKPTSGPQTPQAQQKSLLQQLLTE

Row | Compound | inhibition [1] [%] | inhibition [2]
1 | COc1cc(OC)cc(C(=O)NNC(=O)c2ccccn2)c1 | 10.7 | 2.65%
2 | Cc1sc2ncnc(N3CCC(C(=O)N(C)CC(=O)Nc4ccccc4Br)CC3)c2c1C | 5.26 | 13.3%
3 | CCc1cc(=O)[nH]c(SCC(=O)NCc2ccc3c(c2)OCO3)n1 | -4.66 | 1.83%
4 | CC(C)c1ccc2c(c1)C(N1CCN(C)CC1)Cc1cccnc1S2 (centres undefined) | 6.3 | -5.2%
5 | COc1ccc(CCN2C(=O)C3C4C=CC(C3C2=O)C2C(=O)N(CCc3ccc(OC)c(OC)c3)C(=O)C42)cc1OC (centres undefined) | -5.96 | 11.5%
6 | COc1ccc(-n2cc(-c3ccccc3)c3c(N4CCOCC4)ncnc32)cc1 | -50.7 | -1.14%
7 | CN1OC[C@@H]2CN(C(=S)NCCc3ccccc3)[C@H](c3ccc(-n4ccnc4)cc3)C[C@@H]21 | -1.96 | -0.23%
8 | CCN(CC)c1ccc(C=Nc2cc(C)ccc2C)c(O)c1 | 3.4 | -6.63%
9 | CC(C)Oc1ccc(C(=O)Nc2nc3ccccc3[nH]2)cc1 | -74.9 | -39.4%
10 | CC(=NCc1cccc(Cl)c1)c1nc(-c2ccco2)oc1O | 4.53 | 45% (active)
11 | COCCn1cnc2c1c(=O)n(Cc1ccccc1C#N)c(=O)n2Cc1ccccc1 | -22.2 | 1.6%
12 | CCNC(=O)C1(C)CCN(C(=O)c2ccc(F)cc2Cl)C1 (centres undefined) | 4.79 | 3.22%
